Results reported in the antibiotic and cytotoxicity screens of Wong et al. (2023).
Hit rate of the full screen: of about 39,000 compounds, about 1,500 (3.8%) were called active. For the sample, actives were picked, then their nearest neighbours and some compounds at random.

What follows are compounds tested on HSkMC (human skeletal muscle cells) (assay: cytotoxicity call (relative viability < 0.9)). Conditions: 10 µM.
`C[C@@H]1CN([C@@H](C)CO)C(=O)c2cc(NC(=O)C3CC3)ccc2O[C@@H]1CN(C)C(=O)NC1CCCCC1` was tested, and the cytotoxicity call was “inactive”.
For `C[C@H](CO)N1C[C@H](C)[C@H](CN(C)Cc2ccncc2)OCCCC[C@H](C)Oc2ccc(NC(=O)Cc3ccccc3)cc2C1=O`, the cytotoxicity call was “inactive”.
For `C[C@@H]1CN([C@H](C)CO)C(=O)c2cc(C#Cc3cccc(F)c3)cnc2O[C@H]1CN(C)CC1CCOCC1`, the cytotoxicity call was “inactive”.
`Cc1noc(C)c1NC(=O)Nc1cccc2c1O[C@@H](CN(C)Cc1ccc(Oc3ccccc3)cc1)[C@@H](C)CN([C@H](C)CO)C2=O` was tested, and the cytotoxicity call was “inactive”.
For `C[C@H]1CN([C@@H](C)CO)C(=O)Cc2cc(NC(=O)Cc3ccccc3)ccc2O[C@H]1CN(C)S(=O)(=O)c1ccccc1`, the cytotoxicity call was “inactive”.
With `CNC(=O)Nc1ccc(-c2nc(N3C[C@H]4CC[C@@H](C3)O4)c3cnn(C4CCC5(CC4)OCCO5)c3n2)cc1` the cytotoxicity call was “active”.
`C[C@H]1CN([C@@H](C)CO)C(=O)c2cccc(NC(=O)Nc3ccc(F)cc3)c2O[C@H]1CN(C)Cc1ccc(Cl)c(Cl)c1` was tested, and the cytotoxicity call was “inactive”.
In the case of `C[C@@H]1CCCCO[C@@H](CN(C)Cc2ccc(C(F)(F)F)cc2)[C@H](C)CN([C@H](C)CO)C(=O)c2cc(NC(=O)Nc3ccc4c(c3)OCO4)ccc2O1`, the cytotoxicity call is reported as “active”.
With `COc1ccc(S(=O)(=O)N(C)C[C@H]2Oc3ccc(NS(=O)(=O)c4ccc(F)cc4)cc3CC(=O)N([C@@H](C)CO)C[C@@H]2C)cc1` the cytotoxicity call was “inactive”.
In the case of `C[C@H]1CN([C@@H](C)CO)C(=O)Cc2cc(NC(=O)C3CCCCC3)ccc2O[C@H]1CN(C)Cc1ccc(Oc2ccccc2)cc1`, the cytotoxicity call is reported as “active”.
`O=C1O[C@@H](c2ccccc2)[C@@H](c2ccccc2)N2[C@@H](c3ccc(O)cc3)[C@]3(C(=O)Nc4ccccc43)[C@@H](C(=O)N3CCCCCCC3)[C@H]12` was tested, and the cytotoxicity call was “inactive”.
With `Cc1[nH]c(=O)[nH]c(=O)c1S(=O)(=O)N1CCC[C@H](C(=O)NCCc2c[nH]c3ccc(F)cc23)C1` the cytotoxicity call was “inactive”.
With `COCC(=O)Nc1ccc2c(c1)OC[C@@H](C)N(Cc1ccccc1OC)C[C@@H](C)[C@H](OC)CN(C)C2=O` the cytotoxicity call was “inactive”.
With `COCC(=O)Nc1ccc2c(c1)OC[C@@H](C)N(C(=O)c1ccccc1F)C[C@H](C)[C@@H](OC)CN(C)C2=O` the cytotoxicity call was “inactive”.
In the case of `CC(=O)N1CCc2nc(N)sc2C1`, the cytotoxicity call is reported as “inactive”.
In the case of `C[C@@H]1CCCCO[C@@H](CN(C)Cc2ccc(Cl)c(Cl)c2)[C@H](C)CN([C@@H](C)CO)C(=O)c2cc(NS(=O)(=O)c3ccc(F)cc3)ccc2O1`, the cytotoxicity call is reported as “active”.
For `C[C@H]1CN([C@@H](C)CO)C(=O)c2cccc(NC(=O)Nc3ccc4c(c3)OCO4)c2O[C@H]1CN(C)Cc1ccc(Oc2ccccc2)cc1`, the cytotoxicity call was “inactive”.
With `C[C@@H]1CN([C@H](C)CO)C(=O)c2cc(NC(=O)C3CCCCC3)ccc2O[C@@H](C)CCCCO[C@@H]1CN(C)C(=O)c1ccccc1` the cytotoxicity call was “inactive”.
`Cc1ccc(S(=O)(=O)N[C@H]2CC[C@@H](CC(=O)N3CCC(Cc4ccccc4)CC3)O[C@@H]2CO)cc1` was tested, and the cytotoxicity call was “inactive”.
With `COc1ccc(S(=O)(=O)Nc2ccc3c(c2)C(=O)N([C@@H](C)CO)C[C@@H](C)[C@@H](CN(C)CC2CCCCC2)OCCCC[C@H](C)O3)cc1` the cytotoxicity call was “inactive”.
For `COc1ccc(S(=O)(=O)Nc2ccc3c(c2)C(=O)N([C@@H](C)CO)C[C@H](C)[C@H](CN(C)Cc2ccc(-c4ccccc4)cc2)O3)cc1`, the cytotoxicity call was “inactive”.
With `Cc1ccc(S(=O)(=O)Nc2ccc3c(c2)C(=O)N([C@@H](C)CO)C[C@@H](C)[C@H](CN(C)Cc2ccc(C(F)(F)F)cc2)O3)cc1` the cytotoxicity call was “inactive”.
With `C[C@@H]1CN([C@H](C)CO)C(=O)c2cc(NC(=O)Nc3ccc(C(F)(F)F)cc3)ccc2O[C@@H](C)CCCCO[C@H]1CN(C)S(=O)(=O)c1ccc(F)cc1` the cytotoxicity call was “inactive”.
`COc1ccc(CN(C)C[C@@H]2OCCCC[C@@H](C)Oc3ccc(NS(=O)(=O)c4ccc(F)cc4)cc3C(=O)N([C@H](C)CO)C[C@@H]2C)cc1` was tested, and the cytotoxicity call was “inactive”.
`CC(=O)Oc1ccccc1C(=O)Nc1ncc([N+](=O)[O-])s1` was tested, and the cytotoxicity call was “active”.
For `CO/N=C(\C(=O)N[C@@H]1C(=O)N2C(C(=O)O)=C(C)CS[C@H]12)c1csc(N)n1`, the cytotoxicity call was “inactive”.
`C[C@@H]1CN([C@@H](C)CO)C(=O)c2cccc(NC(=O)c3ccc(-c4nccs4)cc3)c2O[C@@H]1CN(C)Cc1ccccc1` was tested, and the cytotoxicity call was “inactive”.
In the case of `CN(Cc1ccccn1)C(=O)[C@@]12COC[C@@H]1CN(S(C)(=O)=O)C2`, the cytotoxicity call is reported as “inactive”.
In the case of `C[C@H]1CN([C@@H](C)CO)C(=O)c2cccc(NC(=O)Nc3ccc4c(c3)OCO4)c2O[C@@H]1CN(C)C(=O)Nc1cccc2ccccc12`, the cytotoxicity call is reported as “inactive”.
With `C[C@H](CO)N1C[C@H](C)[C@H](CN(C)Cc2cccc(C(F)(F)F)c2)Oc2ncc(-c3ccccc3)cc2C1=O` the cytotoxicity call was “inactive”.
In the case of `C[C@H]1CN([C@@H](C)CO)C(=O)Cc2cc(NC(=O)Nc3cccc(C(F)(F)F)c3)ccc2O[C@H]1CN(C)S(=O)(=O)c1ccc(Oc2ccccc2)cc1`, the cytotoxicity call is reported as “inactive”.
For `C[C@@H]1CN([C@H](C)CO)C(=O)c2cc(NC(=O)NC3CCCCC3)ccc2O[C@H]1CN(C)Cc1ccc(-c2ccccc2)cc1`, the cytotoxicity call was “inactive”.
`C[C@H](CO)N1C[C@H](C)[C@H](CN(C)CC2CC2)OCCCC[C@H](C)Oc2ccc(NC(=O)Nc3ccccc3)cc2C1=O` was tested, and the cytotoxicity call was “inactive”.
In the case of `CC(C)CC#Cc1ccc2c(c1)O[C@H](CN(C)C(=O)c1ccncc1)[C@@H](C)CN([C@H](C)CO)S2(=O)=O`, the cytotoxicity call is reported as “inactive”.
`CC(=O)O[C@H](C[C@H](O)C(C)(O)CCC=C(C)C)/C(C)=C/COC[C@@H](O)[C@@H](O)[C@@H](O)[C@@H](O)CO` (stereo partly specified) was tested, and the cytotoxicity call was “inactive”.
For `C[C@@H]1CCCCO[C@@H](CN(C)CC2CC2)[C@H](C)CN([C@@H](C)CO)C(=O)c2cc(NC(=O)Nc3ccc(C(F)(F)F)cc3)ccc2O1`, the cytotoxicity call was “inactive”.
`C[C@@H]1CCCCO[C@H](CN(C)S(C)(=O)=O)[C@@H](C)CN([C@H](C)CO)C(=O)c2cc(NS(=O)(=O)c3cccs3)ccc2O1` was tested, and the cytotoxicity call was “inactive”.
For `C[C@@H]1CN([C@@H](C)CO)C(=O)c2cc(NC(=O)Nc3ccc(F)cc3)ccc2O[C@H]1CN(C)Cc1ccc(-c2ccccc2)cc1`, the cytotoxicity call was “active”.
In the case of `CN(C)C(=O)C[C@@H]1CC[C@@H]2[C@H](COC[C@H](O)CN2S(=O)(=O)c2ccc(Oc3ccccc3)cc2)O1`, the cytotoxicity call is reported as “inactive”.
With `CC1CCC2(C)C(C=O)=CCCC2C1(C)CC1OC(O)C(=O)C12CO2` (stereo unspecified) the cytotoxicity call was “inactive”.
`CC(C)NC(=O)N(C)C[C@@H]1Oc2ccc(NS(=O)(=O)c3cn(C)cn3)cc2C(=O)N([C@H](C)CO)C[C@@H]1C` was tested, and the cytotoxicity call was “inactive”.
For `CN1C(=O)c2cc(NC(=O)c3cnccn3)ccc2OC[C@H]2O[C@@H](CC(=O)N[C@@H]3CCN(Cc4ccccc4)C3)CC[C@@H]21`, the cytotoxicity call was “inactive”.
With `Cc1ccc(S(=O)(=O)Nc2ccc3c(c2)C(=O)N([C@H](C)CO)C[C@@H](C)[C@H](CN(C)Cc2ccc(Cl)c(Cl)c2)O3)cc1` the cytotoxicity call was “active”.
For `CCC(=O)Nc1ccc2c(c1)OC[C@H](C)N(C(=O)CN1CCOCC1)C[C@@H](C)[C@H](OC)CN(C)C2=O`, the cytotoxicity call was “inactive”.
In the case of `Cc1noc(C)c1NC(=O)N(C)C[C@H]1Oc2c(NC(=O)NC(C)C)cccc2C(=O)N([C@@H](C)CO)C[C@@H]1C`, the cytotoxicity call is reported as “inactive”.
For `C=CCC[C@@H](Cc1ccc(F)cc1)C(=O)O[C@@H](CNC(=O)[C@@H](CC=C)CC(=O)N(CCO)Cc1ccccc1)c1ccccc1`, the cytotoxicity call was “active”.
In the case of `C[C@H]1CCCCO[C@@H](CN(C)Cc2ccccc2)[C@@H](C)CN([C@@H](C)CO)C(=O)c2cc(NC(=O)Nc3ccc(F)cc3)ccc2O1`, the cytotoxicity call is reported as “active”.
`C[C@@H]1CN([C@@H](C)CO)C(=O)CCCn2cc(nn2)CO[C@@H]1CN(C)S(=O)(=O)c1ccc2c(c1)OCCCO2` was tested, and the cytotoxicity call was “inactive”.
For `C=CC(=O)NS(=O)(=O)c1ccccc1`, the cytotoxicity call was “inactive”.
`COc1nc(=NC(=O)NS(=O)(=O)Nc2cccc3cccnc23)nc(OC)[nH]1` was tested, and the cytotoxicity call was “active”.
With `Cc1noc(C)c1S(=O)(=O)N(C)C[C@@H]1Oc2ccc(NS(=O)(=O)c3cccs3)cc2CC(=O)N([C@H](C)CO)C[C@H]1C` the cytotoxicity call was “inactive”.
`C[C@@H]1CCCCO[C@H](CN(C)C(=O)Nc2ccc3c(c2)OCO3)[C@H](C)CN([C@H](C)CO)C(=O)c2cc(NS(=O)(=O)c3ccccc3)ccc2O1` was tested, and the cytotoxicity call was “inactive”.
In the case of `C[C@@H]1CN([C@@H](C)CO)C(=O)c2cc(NC(=O)Nc3ccc(C(F)(F)F)cc3)ccc2O[C@H]1CN(C)Cc1ccncc1`, the cytotoxicity call is reported as “inactive”.
In the case of `Cc1cnc(Nc2ccc(F)cc2Cl)nc1-c1c[nH]c(C(=O)N[C@H](CO)c2cccc(Cl)c2)c1`, the cytotoxicity call is reported as “active”.
`NC(=O)[C@H]1[C@@H]2C(=O)O[C@@H](c3ccccc3)[C@@H](c3ccccc3)N2[C@@H](c2ccc(O)cc2)[C@]12C(=O)Nc1ccc(C#CC3(O)CCCCCC3)cc12` was tested, and the cytotoxicity call was “inactive”.
With `COc1ccc(CN(C)C[C@@H]2Oc3ccc(NC(=O)Nc4ccc(C(F)(F)F)cc4)cc3C(=O)N([C@H](C)CO)C[C@H]2C)cc1` the cytotoxicity call was “active”.
For `Nc1nc(Cl)nc2c1ncn2[C@H]1C[C@@H](O)[C@@H](CO)O1`, the cytotoxicity call was “inactive”.
`C=CC[C@@H](CC(=O)N[C@@H](CO)Cc1ccccc1)C(=O)N[C@@H](C)COC(=O)[C@@H](CC=C)CC(=O)OC(C)(C)C` was tested, and the cytotoxicity call was “inactive”.
For `COc1cccc(C#Cc2ccc([C@H]3[C@H](CO)N4C(=O)CN(S(=O)(=O)c5ccccc5C)C[C@@H]34)cc2)c1`, the cytotoxicity call was “inactive”.
`CC(C)NC(=O)Nc1ccc2c(c1)CC(=O)N([C@H](C)CO)C[C@@H](C)[C@H](CN(C)S(=O)(=O)c1ccc(Cl)cc1)O2` was tested, and the cytotoxicity call was “inactive”.
